Shown are actives, neighbours in structure and some others; about 4.5% of the full set was active somewhere.
aSyn UTR inh: MLPCN primary screen, SNCA 5' untranslated region; inhibition, % (tested at 7.5 µM); alpha-synuclein 5'UTR reporter, inhibitor activity; 300,000 compounds, 0.82% hits; in the data active means inhibition above about 60%;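 further: H4 neuroglioblastoma cells stably carrying SNCA 5'UTR luciferase fusion; 0% = DMSO wells and 100% = positive control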
CSC inhib: cancer stem cell viability inhibitors, primary screen, luminescence. cancer stem cell-like cells viability. inhibition, % at 7.5 µM. 300,000 compounds, 1.1% hits. AID 2717, 2010; in the data active means inhibition above about 75%; tested in HMLE shEcad cells
697 NFkB inh: inhibitors of PMA/ionomycin-induced NF-kB reporter, 697 cells, primary screen, B-cell NF-kB inhibitor project, cell-based, luminescence, uHTS | AID 435022, 2010 | inhibition, % at 4 µM | 697 B-cell NF-kB luciferase reporter, 16 h | 330,000 compounds, 0.33% hits; in the data active means inhibition above about 35%
Mdm2-MdmX inh: inhibitors of human Mdm2-MdmX association, primary screen, cell-based, luminescence, split luciferase, SaOS-2, uHTS; Protein Mdm4 (Homo sapiens) + E3 ubiquitin-protein ligase Mdm2 (Homo sapiens), …; SaOS-2 split-luciferase Mdm2/MdmX complementation; inhibition, % at 8 µM; 330,000 compounds, 3% hits;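 active means inhibition of at least 50% at 8 µM in the primary screen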
Gli-Sufu antag: Gli-Sufu pathway antagonists, primary screen, luciferase luminescence, Sufu-KO-LIGHT cells, uHTS | Sufu-KO-LIGHT fibroblasts, Gli luciferase reporter luminescence | inhibition, % at 5 µM | 340,000 compounds, 0.74% hits | AID 588413, 2011;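 active means inhibition above about 55%, limit read from the data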;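 further: 0% = DMSO-treated cells and 100% = wells with medium but no cells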
Jurkat NFkB inh: inhibitors of induced NF-kB luciferase reporter, primary screen, TCR NF-kB activation inhibitor project, cell-based, luminescence, uHTS; 330,000 compounds, 0.53% hits; Jurkat, PMA/ionomycin-induced NF-kB luciferase reporter; inhibition, % at 4 µM; in the data active means inhibition above about 50%
Mdm2 MdmX conf: Mdm2-MdmX complex disruptors, retested hits, confirmation, luminescence, single concentration | Mdm2-MdmX binding, luminescent assay | AID 489028, 2010 | inhibition, % at 8 µM | shares compounds with Mdm2-MdmX inh | 10,000 compounds, 55% hits; in the data active means inhibition above about 40%
FLuc counter: full-length luciferase signal inhibition, confirmation, counter-screen for Mdm2/MdmX interaction inhibitor project, cell-based, single concentration, SaOS-2. shares compounds with Mdm2-MdmX inh. 6,200 compounds, 77% hits. inhibition, % at 8 µM. SaOS-2 full-length luciferase counterscreen, luminescence;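 active means mean inhibition at 8 µM reaching about 37%, which flags the compound as non-specific, limit read from the data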;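 further: p53-null SaOS-2 cells with luciferase driven by a doxycycline-inducible promoter; compound on cells about two nights before reading with doxycycline added after day one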
An asterisk follows results filed as active; . = no result given; ! = a repeat was not active.

SMILES	aSyn UTR inh	CSC inhib	697 NFkB inh	Mdm2-MdmX inh	Gli-Sufu antag	Jurkat NFkB inh	Mdm2 MdmX conf	FLuc counter
Cc1ccccc1Nc1nc(N)nc(CSc2nnnn2-c2ccccc2)n1	15.9	-5.7	12.4	11.3	-3.3	14.5	.	.
COc1ccc2nc(N(CCN(C)C)C(=O)/C=C/c3cccs3)sc2c1	-21.5	13.8	11.4	53.0*	1.0	26.3	38.9	44.1*
COc1ccc2cc(C)c(SCC(=O)Nc3cc(C)on3)nc2c1	30.1	.	10.4	50.0	-0.7	8.9	9.7	.
COc1ccc(NC(=O)c2ccc3c(c2)n(C)c(=O)n3C)cc1	-13.7	-6.2	13.6	52.0*	2.2	-5.0	8.7	.
O=C(N/N=C/c1cn(-c2ccccc2)nc1-c1cccs1)c1ccc(Cl)cc1	-65.8	-6.9	-7.2	51.7*	-23.5	-22.0	31.1	.
OCC1(CCc2ccccc2)CCCN(CCCc2ccccc2)C1 (centres undefined)	-0.5	26.4	12.8	8.9	23.9	10.8	.	.
Cc1nc2c3cc(F)ccc3n(CCN3CCCCC3)c2s1	40.0	64.6	-4.1	55.6*	10.5	44.1	56.1*	68.2*
Cc1cc(C)c2ccc3c(C)c(C)nc3c2[nH]1	.	21.4	-20.0	69.9*	6.7	26.9	42.2*	45.5*
Cc1ccc2c(c1)c(CC(=O)Nc1ccc(F)cc1)c(C(=O)O)n2C	-10.0	1.1	11.9	-7.6	.	3.0	.	.
Cc1nn(Cc2ccc(Cl)cc2Cl)c(C)c1NC(=O)CCl	-46.9	-6.5	34.5	77.7*	7.7	28.9	91.8*	61.6*
c1ccc(Nc2nc(-c3ccccn3)cs2)cc1	-145.1	6.5	-197.3	-158.8	-11.9	-130.5	.	.
O=S(=O)(NC1CC(NS(=O)(=O)OCC(Cl)(Cl)Cl)C2CCCCC12)OCC(Cl)(Cl)Cl (centres undefined)	13.7	83.4*	26.9	77.0*	16.6	9.9	69.6*	59.1*
COc1ccc(NC(=S)N(CCCN2CCCC2)Cc2cccn2Cc2ccc(Cl)cc2)cc1Cl	-0.2	41.9	-6.4	84.8*	5.3	-31.6	56.8*	54.4*
COc1ccc(C(=O)COC(=O)CCNS(=O)(=O)c2ccccc2)cc1Br	14.8	0.1	4.8	34.9	4.8	0.0	.	.
C/C(=N\Nc1cc(-c2ccccc2)nc(-c2ccccc2)n1)c1ccc(O)c(C)c1	-3.8	.	-73.0	53.3*	1.6	-22.2	6.5	.
COc1ccc(C(=O)O/N=C(\N)Cc2ccc([N+](=O)[O-])cc2)c(OC)c1	5.4	-3.0	-34.3	86.4*	11.9	3.1	67.8*	90.3*
CC(NC1CCCC1)c1ccccc1 (centres undefined)	3.3	4.1	-16.5	-9.2	-5.2	6.0	.	.
Cc1nc2ccccc2c(C)c1CC(=O)OC(C)C(=O)NC1(C#N)CCCCC1 (centres undefined)	0.6	-0.4	5.9	9.2	4.3	0.9	.	.
CC1(C)N=C(N)N=C(N)N1c1cccc(C#N)c1	.	.	.	.	0.9	.	.	.
CCCCCCCCCCOC(=O)Cn1c(COc2ccc(OC)cc2)[n+](C)c2ccccc21	25.0	102.9*!	-5.7	85.1*	75.6*	40.9	75.9*	20.6
CCS(=O)(=O)c1ncc(Cl)c(C(=O)Nc2ccc(C)cc2)n1	-27.4	119.0*	-62.9	86.6*	22.4	14.1	78.0*	57.4*
